Dicer processing: human Dicer pre-microRNA cleavage inhibition | cat-ELCCA pre-miR-21 Dicer processing, chemiluminescence; stronger effect = higher value | z-score at 25 µM | hit rate 6% among 47,000 | Q9UPY3; in the data active means z-score above about 3, passing the limit was not always enough;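 further: plate controls were vehicle for no effect and no enzyme for full effect; higher signal means more uncleaved substrate so more Dicer inhibition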
Target sequence (Q9UPY3 whole entry, looked up): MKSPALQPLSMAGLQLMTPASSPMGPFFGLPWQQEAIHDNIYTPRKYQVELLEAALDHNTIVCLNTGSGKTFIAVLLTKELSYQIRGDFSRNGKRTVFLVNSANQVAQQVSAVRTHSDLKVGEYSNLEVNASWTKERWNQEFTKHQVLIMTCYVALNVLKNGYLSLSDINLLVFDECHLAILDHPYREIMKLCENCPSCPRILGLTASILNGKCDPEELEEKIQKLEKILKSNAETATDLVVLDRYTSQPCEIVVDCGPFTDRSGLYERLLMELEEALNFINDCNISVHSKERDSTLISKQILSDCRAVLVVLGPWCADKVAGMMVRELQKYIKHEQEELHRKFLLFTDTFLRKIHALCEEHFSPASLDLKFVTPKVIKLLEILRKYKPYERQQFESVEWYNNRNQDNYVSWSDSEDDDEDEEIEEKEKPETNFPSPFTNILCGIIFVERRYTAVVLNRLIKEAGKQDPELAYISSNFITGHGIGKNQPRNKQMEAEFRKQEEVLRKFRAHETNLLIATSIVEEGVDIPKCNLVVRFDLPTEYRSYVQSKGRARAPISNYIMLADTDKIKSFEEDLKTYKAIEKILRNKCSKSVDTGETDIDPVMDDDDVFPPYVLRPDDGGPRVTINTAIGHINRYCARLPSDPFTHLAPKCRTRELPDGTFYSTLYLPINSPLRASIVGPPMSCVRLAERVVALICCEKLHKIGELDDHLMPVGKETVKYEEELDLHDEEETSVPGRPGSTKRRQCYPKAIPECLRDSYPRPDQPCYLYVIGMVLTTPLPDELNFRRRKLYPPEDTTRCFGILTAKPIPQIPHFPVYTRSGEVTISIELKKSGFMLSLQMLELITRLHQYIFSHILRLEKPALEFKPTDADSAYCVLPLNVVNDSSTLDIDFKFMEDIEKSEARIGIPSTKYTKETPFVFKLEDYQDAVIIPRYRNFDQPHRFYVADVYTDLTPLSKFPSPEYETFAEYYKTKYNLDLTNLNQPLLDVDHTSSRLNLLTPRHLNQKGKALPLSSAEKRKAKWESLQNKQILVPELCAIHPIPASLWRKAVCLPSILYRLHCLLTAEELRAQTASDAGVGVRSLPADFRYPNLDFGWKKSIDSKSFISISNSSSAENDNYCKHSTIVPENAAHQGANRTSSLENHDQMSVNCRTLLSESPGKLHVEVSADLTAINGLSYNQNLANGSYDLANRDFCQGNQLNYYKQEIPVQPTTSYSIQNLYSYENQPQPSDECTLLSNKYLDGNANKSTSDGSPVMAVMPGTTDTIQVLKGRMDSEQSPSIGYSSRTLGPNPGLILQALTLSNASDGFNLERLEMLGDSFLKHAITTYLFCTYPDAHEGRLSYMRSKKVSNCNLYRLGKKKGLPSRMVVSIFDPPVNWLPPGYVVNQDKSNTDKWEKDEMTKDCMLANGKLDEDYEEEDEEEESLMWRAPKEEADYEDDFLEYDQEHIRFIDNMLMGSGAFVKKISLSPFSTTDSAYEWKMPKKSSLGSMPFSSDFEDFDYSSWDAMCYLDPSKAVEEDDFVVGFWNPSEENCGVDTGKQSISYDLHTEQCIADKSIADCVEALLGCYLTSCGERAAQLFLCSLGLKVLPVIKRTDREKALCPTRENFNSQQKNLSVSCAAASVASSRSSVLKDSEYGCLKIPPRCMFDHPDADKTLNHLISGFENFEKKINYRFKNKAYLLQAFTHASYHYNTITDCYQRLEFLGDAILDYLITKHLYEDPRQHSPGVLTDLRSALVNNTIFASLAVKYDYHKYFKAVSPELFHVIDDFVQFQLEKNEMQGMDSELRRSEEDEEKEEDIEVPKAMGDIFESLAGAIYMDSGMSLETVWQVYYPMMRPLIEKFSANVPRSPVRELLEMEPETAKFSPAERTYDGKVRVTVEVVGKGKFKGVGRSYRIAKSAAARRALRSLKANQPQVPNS
Numbers without * were called inactive. Shown is part of a subset that was picked to be rich in hits.

SMILES	Dicer processing
S=c1[nH]nc(NC2CCCCC2)s1	0.77
COCCOC(=O)Cn1nnc2sc3c(c2c1=O)CCC(C)C3 (configuration not stated)	0.73
CCCCCCCCC(=O)Nc1nc2c(s1)Cc1ccccc1-2	-1.7
Cc1c2occ(-c3ccc(F)cc3)c2cc2c1oc(=O)c1ccccc12	4.2*
Cc1cc(C)nc(Nc2n[nH]c(Cc3ccccc3)n2)n1	0.13
Cc1cc(C)c(CN2C(=O)C(=O)c3ccccc32)cc1CN1C(=O)C(=O)c2ccccc21	3.6*
Cc1ccc(OCCSc2n[nH]c3nc4ccccc4n23)cc1	6.2*
O=C(CC1(O)C(=O)Nc2ccccc21)c1ccc(C2CCCCC2)cc1 (configuration not stated)	4.2*
Fc1ccc(/C=N/Nc2c(Cl)cc(C(F)(F)F)cc2Cl)cc1Cl	0.59
CC1CN(C(=S)Nc2cccc3ccccc23)CC(C)O1 (configuration not stated)	-1.5
Cn1ccnc1SCC(=O)c1ccc(F)c(F)c1	0.37
COc1cc(C2c3c(oc4ccc(F)cc4c3=O)C(=O)N2CC2CCCO2)ccc1O (configuration not stated)	0.45
O=C1C2ON(c3ccccc3)C(c3ccco3)C2C(=O)N1Cc1ccccc1 (configuration not stated)	4.1*
N#Cc1c(S/C=C(\O)c2ccccc2)nc2c(c1C(F)(F)F)CCCC2	1.2
O=C(Nc1ccc(OC(F)(F)F)cc1)N1CCN(c2ccc([N+](=O)[O-])cn2)CC1	-0.92
C=CCN1C(=O)C2(/C(=C(/O)c3ccc(F)cc3)C(=O)C(=O)N2CCCN(C)C)c2ccccc21 (configuration not stated)	2.1
N#CCCN(Cc1cccs1)S(=O)(=O)c1cccc2nsnc12	1.7
N#CC1=C(Nc2ccccc2Cl)SC(c2ccncc2)NC1=O (configuration not stated)	0.01
CN(C)S(=O)(=O)N1CCc2ccccc2C1	4.9*
CCCC(=O)Nc1sc2c(c1C(=O)OC)CCC2	0.71
CCOC(=O)c1cccc(C(=O)O)n1	0.56
CSc1cccc(NC(=O)CN(c2ccccc2)S(=O)(=O)N(C)C)c1	-1.7
COC(=O)c1sc2ccccc2c1OC(=O)c1c(-c2c(Cl)cccc2Cl)noc1C	-1.6
C[C@@H](NCCc1ccc(O)cc1)[C@@H](O)c1ccc(O)cc1	9.7*
Cc1cc(C)c2c(n1)sc1c(N3CCN(c4ccccc4)CC3)ncnc12	1.4
SMILES	Dicer processing
CCOC(=O)c1c(C)n(-c2ccc(Br)cc2)c2ccc(O)cc12	-0.48
CC(=O)Cn1cnc2c(sc3nc(C)cc(C)c32)c1=O	0.8
Cc1cc(Cl)ccc1Oc1ncccc1N	-2.9
C=CCN1C(=O)C2(/C(=C(/O)c3ccc(C)cc3)C(=O)C(=O)N2CCCN(C)C)c2ccccc21 (configuration not stated)	1.6
Cc1ccc(Cc2cn3cc(-c4ccc(Cl)cc4)nc3s2)cc1	1.5
NNC(=O)c1cc2cc(OCc3ccccc3)ccc2[nH]1	-0.38
CC(=O)OCC12COC(c3ccccc3OC(C)=O)C(C(C)=CC1C)C2C (configuration not stated)	1.9
Cc1cc(Cl)ccc1NC(=S)NN	3.4*
CCOCCCNC(=O)Cn1cnc2c1c(=O)n(C)c(=O)n2C	1.3
COc1ccc2[nH]c(C)c(CN3CCN(C)CC3)c(=O)c2c1	1.8
c1ccc(-c2nc3ccccc3nc2-c2ccccn2)nc1	-1.2
Cc1cccc(C)c1NC(=O)NCc1ccccc1	2
c1ccc2[nH]c(CN3CCCCC3)nc2c1	-0.54
CC(C)OC(=O)Cn1cnc2ccccc2c1=O	-0.77
C=COC(=O)CSc1nc(C)c(CC)c(C)c1C#N	2.5
Cc1ccc2c(c1)nnn2CNc1ccc(OC(F)(F)F)cc1	2.6
O=C(Nc1ccc2c(c1)OCCO2)c1cc2ccccc2o1	0.46
O=C(NCc1ccc(S(=O)(=O)Nc2ccccc2Cl)s1)c1ccccc1	-0.52
S=C(NNC(=S)Nc1ccccc1)Nc1ccccc1	14*
COc1ccc(C(=O)CSc2nnc(-c3ccccc3Br)n2C)cc1	0.5
CN1CCN(Cc2c(O)ccc3c(=O)c(Oc4ccc(C(C)(C)C)cc4)c(C(F)(F)F)oc23)CC1	1.9
COc1cccc(C2Nc3ccccc3NC3=C2C(=O)CC(c2ccc(OC)c(OC)c2)C3)c1 (configuration not stated)	-0.54
CCOC(=O)C1=C(C)NC2=C(C(=O)CC(c3ccc(OC)cc3)C2)C1c1ccc(O)c(OC)c1 (configuration not stated)	-0.1
O=C(Nc1ccc(Cl)cc1)c1cncc(C#Cc2ccccc2)c1	2
Cc1cccc(NC(c2cccc(O)c2)c2ccc3ccc(C)nc3c2O)n1 (configuration not stated)	0.83
SMILES	Dicer processing
CCCOc1ccc2nc(NC(=O)OC)sc2c1	1.3
Clc1ccc(SCc2ccsc2-c2ncns2)cc1	-0.45
Cc1cccc(C)c1N1C(=O)CSCC1=O	-2.4
CCOC(=O)C1=C(C)NC2=C(C(=O)CC(C)(C)C2)C1c1ccc(F)cc1 (configuration not stated)	0.51
COC(=O)C1=C(C)NC2=C(C(=O)CC(c3ccccc3OC)C2)C1c1cccc(OC)c1OC (configuration not stated)	-0.37
Cc1cc(NC(=O)CSc2nc(-c3ccccc3)c(C#N)c(=O)[nH]2)no1	0.24
Clc1ccccc1CSc1nccc(-c2csc(-c3ccccc3)n2)n1	-0.09
COCc1nnc(NC(=O)c2ccco2)s1	0.86
Cc1cc(Cl)cc(Br)c1OCC(O)CNCCNc1nccc(C(F)(F)F)n1 (configuration not stated)	-0.05
O=C(O)c1ccc(Oc2ccc([N+](=O)[O-])cc2)cc1C(=O)O	-0.13
Cc1ccccc1NC1=NS(=O)(=O)c2ccccc21	-2.4
Cc1csc2c(=O)n(CCSc3ccc(Cl)cc3)c(=O)[nH]c12	3.1*
Cc1ccc(Cn2c(NCc3ccco3)nc3c2c(=O)n(C)c(=O)n3C)cc1	0.5
CCOC(=O)c1ccc(NC(=S)NN)cc1	3.5*
CCOC(OCC)c1ccc(/C=C(\C#N)S(=O)(=O)c2ccccn2)cc1	-1.3
CCOc1ccc(C2C3=C(CC(C)(C)CC3=O)Nc3nc(N)[nH]c(=O)c32)cc1 (configuration not stated)	-0.64
O=C(CN1C2=NCCCN2c2ccccc21)c1ccc2c(c1)OCO2	0.97
O=C(NC(=O)N1CCN(c2ccc(C(F)(F)F)cc2[N+](=O)[O-])CC1)c1ccccc1Cl	-1.3
CCOc1ccc(C2c3c(oc4ccc(C)cc4c3=O)C(=O)N2c2nccs2)cc1OC (configuration not stated)	-1.7
Cn1nc(OC(C)(C)C(=O)Nc2ccc(Cl)cc2Cl)cc1C(F)(F)F	-1
CCOC(=O)N/N=C/c1ccc2c(c1)OCO2	2.9
Oc1ccccc1/C=N/NC(=S)NC1CC2CC1C1C=CCC21 (configuration not stated)	3.8*
Cc1cc(-c2ccccc2)nc2oc(-c3nnc(SCc4ccc(Cl)cc4)n3C)c(N)c12	0.71
CC(c1ccccc1)n1c(SCC(=O)N2CCOCC2)n[nH]c1=O (configuration not stated)	13*
Cc1cc(C(F)F)n2nc(C(=O)Nc3cnn(Cc4ccc(F)cc4)c3)nc2n1	1.1
SMILES	Dicer processing
CCOc1ccc2nc(NC(=O)c3ccc([N+](=O)[O-])o3)sc2c1	1
Cc1ccc(C)c(S(=O)(=O)Nc2cc(Cl)c3oc(=O)sc3c2)c1	12*
Cc1ccccc1NC(=S)NNC(=O)c1ccccc1Cl	0.06
Cn1ncc2c(NC3CCCCC3)ncnc21	0.96
O=C1c2ccccc2-c2c1c1ccccc1c(=O)n2CC1CC1	-0.55
CCOC(=O)CSc1nnc(-c2sc3nc(C)cc(C)c3c2N)n1C	-0.55
CCN1C(=O)C(O)(CC(=O)c2c(C)cc(C)cc2C)c2ccccc21 (configuration not stated)	3.5*
O=C(O)c1cc2ccccc2c(-c2c(O)c(C(=O)O)cc3ccccc23)c1O	4.1*
CCCOC(=O)CSc1nnc(-c2ccc(N(C)C)cc2)o1	-1.4
O=C1Nc2ccccc2/C1=C/c1cn[nH]c1-c1cccs1	1.4

Assay outcomes (PubChem)
